The supplement of paper PMC11417369
Whole data set: some 25,000 sequences, median “ln(normalized median fluorescence intensity)” near 7.1, cut for the highest 2% near 10. The full list was thinned out, with the highest values kept by preference.

tested on: PfSIP2 AP2 domain 1 (GST-tagged); test: gcPBM binding intensity (ln(normalized median fluorescence intensity)); higher = stronger DNA binding
In short: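 Using an Agilent 4 × 180k array, primer-extended double-stranded 36-bp intergenic genomic probes and negative controls were exposed for 1 h to GST-fused P. falciparum DNA-binding domains expressed in E. coli. Binding was carried out in 1× PBS with 1% milk, 0.2 mg/ml BSA, 0.5% salmon testes DNA and 0.03% Triton X-100, and protein was detected with Alexa488 anti-GST antibody and a 488 nm scan. Binding intensity is the highest Masliner-normalised natural-log median intensity across replicate spots of either probe orientation.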

Sequence | gcPBM binding intensity (ln)
ATGTAGAAGTAATGCACACATATGTATTTATATATA [CACACA_site5391] | 7.26
GTCTAAAAATAAAAAGTGCATTTGTTTAATATTTTG | 9.52
TTGATTACACTGAAGTGTACATATATATATATATAT [XGTACX_site3532] | 9.07
AATATTTGTTAAAGAGGTACACCATTTGGTAGGGAA [XGTACX_site2165] | 7.06
TAAAGAAAAATATAAAGTACAAAAATAAAAAAAATA [XGTACX_site8226] | 6.93
AAGAGGATACACAATGTGCACTTTTTTTTTTTTTTT [GTGCAC_site9415] | 10.5
TGTTATTTTAAAAAAAAAATTATTAACTTAAAAAAA [CACACA_negctrl_site1641] | 6.68
TGCCCTTTGGTTATAACACACATGCACACGTAAATA [CACACA_site7750] | 7.71
TGAATATGTAAATGCACACCAAAAAAAAAAAAAAAA [CACACA_site3566] | 7.29
AAAAAAAAAAAAAGAACACACACAGTGCACATTCGG [CACACA_site8163] | 10.6
TATGTGTATTTATTTGCATGTTGGTTGTATTTTTTC [TGCATGCA_site479] | 6.93
TGTATAAAAAACTAATGTACAAATGACAAGATATCT [XGTACX_site4600] | 6.9
AAATGTAATAATAAATGTACAAACATATATATGTAT [XGTACX_site8718] | 6.94
ATATATATATATTTATGTACATATATTTTTTTTTTT [XGTACX_site8558] | 8.71
TTTATTTTGTTTATGGTGCATTTTATGTAAATATAT | 10.8
CTTATTGATTTAAAAAGTACATATATGTATATACAC [XGTACX_site4072] | 7.05
TATGAAGTGCACAATACACACTAATTCTATATAAAT [CACACA_site7269] | 11.2
TATATTATTAATTAAGCACACATTATTTTTATAATA [CACACA_site3982] | 6.89
AAAAAAAAGTTGTAAGTGCATGTATATAATAATATT | 8.08
CAGGGCAGGGGGAAGGGTACACATAAAAGAAAATAA [XGTACX_site172] | 8.34
TATATATATATATAGGTGCAATATTGAAAAAATATC [GTGCAC_site9535] | 9.82
AAAAAAAAAAATTAAAGTACAAAAATATTAAAAATA [XGTACX_site6517] | 6.8
AACAACAACTAATATGCACACATTTAAAAACAAAAT [CACACA_site2440] | 7.5
TATTTCACTTTTTGTCTGCACTAAAATTTTATGGTA | 7.74
AGGTTATAAATAAATACACACATACAAAAATATGAC [CACACA_site4773] | 6.94
GATATATAAATAGATACACACATACATACATACATA [CACACA_site6260] | 7.18

Sequence | gcPBM binding intensity (ln)
TCATAGGGGTAGAAGGTGCAATAAAAAAGAAGAAAA | 10.7
TCTTTGTATATATGTTCATTTGTAATATATATTCAT [TGCATGCA_negctrl_site467] | 7.18
GGAATAGTCGGGTGCATACACACCTTAAATATAATA [CACACA_site1081] | 11.4
TTTTTTATAAATCAAATGAAAAATAAACTATTCAGA [CACACA_negctrl_site1568] | 6.59
ATATGTAGAAGTAATGCACACATATGTATATATATA [CACACA_site8796] | 8.38
GAAATGTGATAATATACACACACGCATATATATATA [CACACA_site4332] | 9.04
TTACACATGTATTTGGTGCATGTTGTTAACAAAATA | 9.57
AGAAAAAAACAACATGCACACGCACCCACAAAAAAA [CACACA_site7908] | 10.2
TTATCATATCATGGAAGTACAAATAAAATATATAAC [XGTACX_site1608] | 7.24
TATATATATATATATGCATGTACATATATTTGTTAT [TGCATGCA_site379] | 9.76
AATTTGGTGTGTGTAAAAGTATGTGTCTATATTTAT [GTGCAC_negctrl_site166] | 7.11
CATTATGTACAAAAAGTGCAATATATATTAACACTG | 8.23
TATGATACATAAATATGTACGTATAATATATATTTA [XGTACX_site7002] | 6.96
CTATAATAATAAAGTGAACACACACCGATAATATAT [CACACA_site9377] | 7.02
AGCTATATAAATAATACATGCATTGTTCAGGTATTT [TGCATGCA_site964] | 6.83
TTTAGTTTTTATATAGCACACATATTGTGATTATGT [CACACA_site8316] | 6.96
TATATATATATATATGTGCACATTTTATTAAAATGT | 9.6
TAAGAATTGAAAAAATGTACACAATATAAAATTGAA [XGTACX_site698] | 6.88
TAATAATTAATTAATATAATATTTTTTCATAATTAT [XGTACX_negctrl_site602] | 6.82
ATTTTATATACAAAATGTACATATTTATTATATATG [XGTACX_site6732] | 6.99
TATAAAAATGTGCACACACACACATATTTATATTTA [CACACA_site6826] | 8.97
TGAAATTTTATTAATGTGCACATATATTTATTGTTC | 8.56
TCCTTTTTGAAATGTTGTACTTTTTTTATCTTTCAT [XGTACX_site953] | 7.12
ATTTATTTCTTGTTAGTGCACTTTCTTTGGTAAAAT | 11.1
TTTTTGTATCCTTTTAATATTAAATAAAAGGAATGT [CACACA_negctrl_site1468] | 7.02
TCTACAAAATTATCATGTACATATTATTATAATTAT [XGTACX_site6585] | 7.28

Sequence | gcPBM binding intensity (ln)
ATGTATTTATTATTTAGTACACATTATTTTCTTATA [XGTACX_site6365] | 7.05
CATTTTGTTTTAAAGTGTACATTATGTAATATAAAA [XGTACX_site647] | 7.15
CATATATATTTTATATGTACATATATATTTTATATA [XGTACX_site8665] | 7.03
TATATTGCAAAAAGTACACACATAAATAAATACATA [CACACA_site6589] | 7.23
TCTTACGGATTCATTGTGCACATATATATATATATA [GTGCAC_site9896] | 9.46
GAAAGAAATAAAGGTGGTACATAAATAAAAACTAAG [XGTACX_site4826] | 7.38
AAGGATTATTTTAATCGTACATGTGTAAATAATATA [XGTACX_site6177] | 6.98
AAAATGAAGAAGTGCACACATATATATATTTATATA [CACACA_site507] | 10.7
GGTGCACCCATATACACACACAAATACAATGATAAA [CACACA_site1132] | 12.4
ATATATTATATTATATGTACTTAAAAAAGTGCAAAG [XGTACX_site318] | 8.67
AAAAAAAATTATATATGTACTTATTAATCCTTATAT [XGTACX_site1389] | 6.86
TGAACTCACGAGCACACACACACATATATATATATA [CACACA_site8248] | 9.18
TAAATATAACAGAATAATATGTGGATTAATAAATGA [CACACA_negctrl_site438] | 6.81
AGAATAATAAAATGGGTGCAATAGTTTTTTTTTTTT [GTGCAC_site9823] | 10.4
TTTTTTTTTAATAAAATTATAATAAATATGAAATTA [XGTACX_negctrl_site369] | 6.67
TAATATAAATGAAAGGTGCTTTTGCTTTCTTTTTTT | 7.08
ACAATAAAGAACAGTATGCACTTTTATGCATGCGTA | 8.94
TATACATATATTATATGTACATATATATATAATATA [XGTACX_site2942] | 7.26
AAAAATAAAATGATGGTGCACATAAAGTATGGTTAC | 11.3
AAAAAAACAACATGCACACGCACACCCAAAAAAAGC [CACACA_site72] | 7.96
TTTTTTTTTATAAATACACACGTACGGGTGCATAAC [CACACA_site8444] | 11.3
AAATAGTTGTTATGGGTGCAAACCACATATATATAA [GTGCAC_site9428] | 11
CCATGTCACAATTTTTCACACACAAAATTTATATAC [CACACA_site8628] | 7.39
TGTGCATAATTTTGTGCACACCACGCTAATAATTTT [CACACA_site2915] | 10.9
ATGAACTAAACTAATCGTACAATAAGTTTTATTATA [XGTACX_site4891] | 6.84
ATCTAATATATATTCTGTACGTAATTAAAACCACAA [XGTACX_site3152] | 7.54

Sequence | gcPBM binding intensity (ln)
ATTTTTTTTTTTTTATGTACATATTAAAAAAAATAT [XGTACX_site1829] | 7.01
ATATAAATTTAATACACACCCAAAAAAAAAAAAAAA [CACACA_site3750] | 6.89
AAAAAGAACACAAAAAGTACAAAAATTATAATGATA [XGTACX_site2676] | 6.98
CATGCCGTTAAATTATGTACTTATTATTTTAATATG [XGTACX_site4209] | 7.03
ATATAATATTAGTGCACACACAAAAATGTACTAAAC [CACACA_site632] | 10.9
GCATATGATGAGCATATAATCATAAGAAAAAAAAAA [CACACA_negctrl_site701] | 6.72
TAATATATTAAAAATAGTACATAAGAAAAATAAGTA [XGTACX_site7957] | 7.11
TATATATATATAGACACACACACACCCATATATATA [CACACA_site4117] | 9.12
TATATACTCAGACATACACACAAATAAAAAAACACC [CACACA_site5820] | 8.07
ATAATTAAGTTATGTGTGCACTGTTAAAAATAAATG | 10.4
TATGTGCACCCATGTACATGCGGACATATGTTATAT [TGCATGCA_site383] | 12
ATCATTCCACTTTTCACACATATCTCTATTTCTATC [CACACA_site4723] | 7.37
TTGTTAAATATTTATAAAATGAATTTAAAATGTACT [CACACA_negctrl_site665] | 7.05
TAAGTATAATATTGATGTACATATAATAACTTGTAT [XGTACX_site417] | 7.03
TATAAAAGTGGACACACACACATATATATATATATA [CACACA_site4673] | 9.47
TTTTTTGTTATGCGGGTGCATATAATAATGTGATGA | 10.8
TATACGTAATAATATGCACACAAATAAACTTTATAA [CACACA_site9166] | 8.88
GTAGACATTATAATGGTGCAAAAAAATTAACAAAAA [GTGCAC_site9891] | 10.5
TATATATATTTTTGTGTGCACTATAATATGAAAATA | 10.8
GATGTATAAAATAATACATGCATGTCCTACATATAT [TGCATGCA_site155] | 6.89
ATATATAACGTGCACACACACATTTACGTATGAATA [CACACA_site6948] | 10.4
TTAACAAAATTTCCGTGTACGTAAATAAGAACATAG [XGTACX_site7200] | 7.25
TAATCATAACTTGATACGCACACGTTATATAAATAA [CACACA_site1579] | 7.02
TTTTTTTTTTTTTTGTGTACTAATATTATAAATTTT [XGTACX_site4405] | 7.01
AAAAAATAAATAAATACACACACACTAATATATATA [CACACA_site8488] | 7.67
